Key:
[1] = target: NR5A2 wild type;histone octamer (Homo sapiens;, UniProt O00482;C0HKE1;Q6ZWY9;P84244;P62806 1-541;2-130;2-126;2-136;2-103, |); experiment: SeEN-seq (EMSA of nucleosome library followed by sequencing); 0.8 uM human NR5A2; 20 mM Tris-HCl pH 7.5, 120 mM NaCl, 1 mM MgCl2, 10 uM ZnCl2, 1 mM DTT, 100 ug/ml BSA, room temperature, 30 min; 0.1 uM nucleosome library; high values mean tight binding
[2] = target: mouse Nr5a2 wild type;histone octamer (Mus musculus;, UniProt P45448;C0HKE1;Q6ZWY9;P84244;P62806 1-560;2-130;2-126;2-136;2-103, |); experiment: SeEN-seq (EMSA of nucleosome library followed by sequencing); 1.2 uM mouse Nr5a2; 20 mM Tris-HCl pH 7.5, 120 mM NaCl, 1 mM MgCl2, 10 uM ZnCl2, 1 mM DTT, 100 ug/ml BSA, room temperature, 30 min; 0.1 uM nucleosome library; high values mean tight binding

Row | Binder | binding signal [1] | binding signal [2]
1 | 60 (nucleosome, reconstituted with mouse histones H2A, H2B, H3.3 and H4) DNA 1: ATCCTGGAGAATCCCGGTGCCGAGGCCGCTCAATTGGTCGTAGACAGCTCTAGCACCGCTTATCAAGGCCAACGCGCTGTCCCCCGCGTTTTAACCGCCAAGGGGATTACTCCCTAGTCTCCAGGCACGTGTCAGATATATACATCCTGTGAT DNA 2: ATCACAGGATGTATATATCTGACACGTGCCTGGAGACTAGGGAGTAATCCCCTTGGCGGTTAAAACGCGGGGGACAGCGCGTTGGCCTTGATAAGCGGTGCTAGAGCTGTCTACGACCAATTGAGCGGCCTCGGCACCGGGATTCTCCAGGAT | 0.819 log2 enrichment (bound/unbound, relative to Widom 601) | 0.573 log2 enrichment (bound/unbound, relative to Widom 601)
2 | 61 (nucleosome, reconstituted with mouse histones H2A, H2B, H3.3 and H4) DNA 1: ATCCTGGAGAATCCCGGTGCCGAGGCCGCTCAATTGGTCGTAGACAGCTCTAGCACCGCTTAATCAAGGCCACGCGCTGTCCCCCGCGTTTTAACCGCCAAGGGGATTACTCCCTAGTCTCCAGGCACGTGTCAGATATATACATCCTGTGAT DNA 2: ATCACAGGATGTATATATCTGACACGTGCCTGGAGACTAGGGAGTAATCCCCTTGGCGGTTAAAACGCGGGGGACAGCGCGTGGCCTTGATTAAGCGGTGCTAGAGCTGTCTACGACCAATTGAGCGGCCTCGGCACCGGGATTCTCCAGGAT | 0.699 log2 enrichment (bound/unbound, relative to Widom 601) | 0.779 log2 enrichment (bound/unbound, relative to Widom 601)
3 | 8 (nucleosome, reconstituted with mouse histones H2A, H2B, H3.3 and H4) DNA 1: ATCCTGGAGATCAAGGCCACCGAGGCCGCTCAATTGGTCGTAGACAGCTCTAGCACCGCTTAAACGCACGTACGCGCTGTCCCCCGCGTTTTAACCGCCAAGGGGATTACTCCCTAGTCTCCAGGCACGTGTCAGATATATACATCCTGTGAT DNA 2: ATCACAGGATGTATATATCTGACACGTGCCTGGAGACTAGGGAGTAATCCCCTTGGCGGTTAAAACGCGGGGGACAGCGCGTACGTGCGTTTAAGCGGTGCTAGAGCTGTCTACGACCAATTGAGCGGCCTCGGTGGCCTTGATCTCCAGGAT | 2.08 log2 enrichment (bound/unbound, relative to Widom 601) | 1.69 log2 enrichment (bound/unbound, relative to Widom 601)
4 | 62 (nucleosome, reconstituted with mouse histones H2A, H2B, H3.3 and H4) DNA 1: ATCCTGGAGAATCCCGGTGCCGAGGCCGCTCAATTGGTCGTAGACAGCTCTAGCACCGCTTAAATCAAGGCCAGCGCTGTCCCCCGCGTTTTAACCGCCAAGGGGATTACTCCCTAGTCTCCAGGCACGTGTCAGATATATACATCCTGTGAT DNA 2: ATCACAGGATGTATATATCTGACACGTGCCTGGAGACTAGGGAGTAATCCCCTTGGCGGTTAAAACGCGGGGGACAGCGCTGGCCTTGATTTAAGCGGTGCTAGAGCTGTCTACGACCAATTGAGCGGCCTCGGCACCGGGATTCTCCAGGAT | 1.24 log2 enrichment (bound/unbound, relative to Widom 601) | 1.27 log2 enrichment (bound/unbound, relative to Widom 601)
5 | 63 (nucleosome, reconstituted with mouse histones H2A, H2B, H3.3 and H4) DNA 1: ATCCTGGAGAATCCCGGTGCCGAGGCCGCTCAATTGGTCGTAGACAGCTCTAGCACCGCTTAAACTCAAGGCCACGCTGTCCCCCGCGTTTTAACCGCCAAGGGGATTACTCCCTAGTCTCCAGGCACGTGTCAGATATATACATCCTGTGAT DNA 2: ATCACAGGATGTATATATCTGACACGTGCCTGGAGACTAGGGAGTAATCCCCTTGGCGGTTAAAACGCGGGGGACAGCGTGGCCTTGAGTTTAAGCGGTGCTAGAGCTGTCTACGACCAATTGAGCGGCCTCGGCACCGGGATTCTCCAGGAT | 1.09 log2 enrichment (bound/unbound, relative to Widom 601) | 1.1 log2 enrichment (bound/unbound, relative to Widom 601)
6 | 64 (nucleosome, reconstituted with mouse histones H2A, H2B, H3.3 and H4) DNA 1: ATCCTGGAGAATCCCGGTGCCGAGGCCGCTCAATTGGTCGTAGACAGCTCTAGCACCGCTTAAACGTCAAGGCCAGCTGTCCCCCGCGTTTTAACCGCCAAGGGGATTACTCCCTAGTCTCCAGGCACGTGTCAGATATATACATCCTGTGAT DNA 2: ATCACAGGATGTATATATCTGACACGTGCCTGGAGACTAGGGAGTAATCCCCTTGGCGGTTAAAACGCGGGGGACAGCTGGCCTTGACGTTTAAGCGGTGCTAGAGCTGTCTACGACCAATTGAGCGGCCTCGGCACCGGGATTCTCCAGGAT | 0.83 log2 enrichment (bound/unbound, relative to Widom 601) | 0.992 log2 enrichment (bound/unbound, relative to Widom 601)
7 | 65 (nucleosome, reconstituted with mouse histones H2A, H2B, H3.3 and H4) DNA 1: ATCCTGGAGAATCCCGGTGCCGAGGCCGCTCAATTGGTCGTAGACAGCTCTAGCACCGCTTAAACGCTCAAGGCCACTGTCCCCCGCGTTTTAACCGCCAAGGGGATTACTCCCTAGTCTCCAGGCACGTGTCAGATATATACATCCTGTGAT DNA 2: ATCACAGGATGTATATATCTGACACGTGCCTGGAGACTAGGGAGTAATCCCCTTGGCGGTTAAAACGCGGGGGACAGTGGCCTTGAGCGTTTAAGCGGTGCTAGAGCTGTCTACGACCAATTGAGCGGCCTCGGCACCGGGATTCTCCAGGAT | 0.891 log2 enrichment (bound/unbound, relative to Widom 601) | 1.14 log2 enrichment (bound/unbound, relative to Widom 601)
8 | 66 (nucleosome, reconstituted with mouse histones H2A, H2B, H3.3 and H4) DNA 1: ATCCTGGAGAATCCCGGTGCCGAGGCCGCTCAATTGGTCGTAGACAGCTCTAGCACCGCTTAAACGCATCAAGGCCATGTCCCCCGCGTTTTAACCGCCAAGGGGATTACTCCCTAGTCTCCAGGCACGTGTCAGATATATACATCCTGTGAT DNA 2: ATCACAGGATGTATATATCTGACACGTGCCTGGAGACTAGGGAGTAATCCCCTTGGCGGTTAAAACGCGGGGGACATGGCCTTGATGCGTTTAAGCGGTGCTAGAGCTGTCTACGACCAATTGAGCGGCCTCGGCACCGGGATTCTCCAGGAT | 1.05 log2 enrichment (bound/unbound, relative to Widom 601) | 1.15 log2 enrichment (bound/unbound, relative to Widom 601)
9 | 67 (nucleosome, reconstituted with mouse histones H2A, H2B, H3.3 and H4) DNA 1: ATCCTGGAGAATCCCGGTGCCGAGGCCGCTCAATTGGTCGTAGACAGCTCTAGCACCGCTTAAACGCACTCAAGGCCAGTCCCCCGCGTTTTAACCGCCAAGGGGATTACTCCCTAGTCTCCAGGCACGTGTCAGATATATACATCCTGTGAT DNA 2: ATCACAGGATGTATATATCTGACACGTGCCTGGAGACTAGGGAGTAATCCCCTTGGCGGTTAAAACGCGGGGGACTGGCCTTGAGTGCGTTTAAGCGGTGCTAGAGCTGTCTACGACCAATTGAGCGGCCTCGGCACCGGGATTCTCCAGGAT | 0.806 log2 enrichment (bound/unbound, relative to Widom 601) | 0.96 log2 enrichment (bound/unbound, relative to Widom 601)
10 | 68 (nucleosome, reconstituted with mouse histones H2A, H2B, H3.3 and H4) DNA 1: ATCCTGGAGAATCCCGGTGCCGAGGCCGCTCAATTGGTCGTAGACAGCTCTAGCACCGCTTAAACGCACGTCAAGGCCATCCCCCGCGTTTTAACCGCCAAGGGGATTACTCCCTAGTCTCCAGGCACGTGTCAGATATATACATCCTGTGAT DNA 2: ATCACAGGATGTATATATCTGACACGTGCCTGGAGACTAGGGAGTAATCCCCTTGGCGGTTAAAACGCGGGGGATGGCCTTGACGTGCGTTTAAGCGGTGCTAGAGCTGTCTACGACCAATTGAGCGGCCTCGGCACCGGGATTCTCCAGGAT | 0.625 log2 enrichment (bound/unbound, relative to Widom 601) | 0.543 log2 enrichment (bound/unbound, relative to Widom 601)
11 | 69 (nucleosome, reconstituted with mouse histones H2A, H2B, H3.3 and H4) DNA 1: ATCCTGGAGAATCCCGGTGCCGAGGCCGCTCAATTGGTCGTAGACAGCTCTAGCACCGCTTAAACGCACGTTCAAGGCCACCCCCGCGTTTTAACCGCCAAGGGGATTACTCCCTAGTCTCCAGGCACGTGTCAGATATATACATCCTGTGAT DNA 2: ATCACAGGATGTATATATCTGACACGTGCCTGGAGACTAGGGAGTAATCCCCTTGGCGGTTAAAACGCGGGGGTGGCCTTGAACGTGCGTTTAAGCGGTGCTAGAGCTGTCTACGACCAATTGAGCGGCCTCGGCACCGGGATTCTCCAGGAT | 0.77 log2 enrichment (bound/unbound, relative to Widom 601) | 0.872 log2 enrichment (bound/unbound, relative to Widom 601)
12 | 70 (nucleosome, reconstituted with mouse histones H2A, H2B, H3.3 and H4) DNA 1: ATCCTGGAGAATCCCGGTGCCGAGGCCGCTCAATTGGTCGTAGACAGCTCTAGCACCGCTTAAACGCACGTATCAAGGCCACCCCGCGTTTTAACCGCCAAGGGGATTACTCCCTAGTCTCCAGGCACGTGTCAGATATATACATCCTGTGAT DNA 2: ATCACAGGATGTATATATCTGACACGTGCCTGGAGACTAGGGAGTAATCCCCTTGGCGGTTAAAACGCGGGGTGGCCTTGATACGTGCGTTTAAGCGGTGCTAGAGCTGTCTACGACCAATTGAGCGGCCTCGGCACCGGGATTCTCCAGGAT | 1.27 log2 enrichment (bound/unbound, relative to Widom 601) | 1.51 log2 enrichment (bound/unbound, relative to Widom 601)
13 | 71 (nucleosome, reconstituted with mouse histones H2A, H2B, H3.3 and H4) DNA 1: ATCCTGGAGAATCCCGGTGCCGAGGCCGCTCAATTGGTCGTAGACAGCTCTAGCACCGCTTAAACGCACGTACTCAAGGCCACCCGCGTTTTAACCGCCAAGGGGATTACTCCCTAGTCTCCAGGCACGTGTCAGATATATACATCCTGTGAT DNA 2: ATCACAGGATGTATATATCTGACACGTGCCTGGAGACTAGGGAGTAATCCCCTTGGCGGTTAAAACGCGGGTGGCCTTGAGTACGTGCGTTTAAGCGGTGCTAGAGCTGTCTACGACCAATTGAGCGGCCTCGGCACCGGGATTCTCCAGGAT | 1.13 log2 enrichment (bound/unbound, relative to Widom 601) | 1.45 log2 enrichment (bound/unbound, relative to Widom 601)
14 | 9 (nucleosome, reconstituted with mouse histones H2A, H2B, H3.3 and H4) DNA 1: ATCCTGGAGAATCAAGGCCACGAGGCCGCTCAATTGGTCGTAGACAGCTCTAGCACCGCTTAAACGCACGTACGCGCTGTCCCCCGCGTTTTAACCGCCAAGGGGATTACTCCCTAGTCTCCAGGCACGTGTCAGATATATACATCCTGTGAT DNA 2: ATCACAGGATGTATATATCTGACACGTGCCTGGAGACTAGGGAGTAATCCCCTTGGCGGTTAAAACGCGGGGGACAGCGCGTACGTGCGTTTAAGCGGTGCTAGAGCTGTCTACGACCAATTGAGCGGCCTCGTGGCCTTGATTCTCCAGGAT | 3.63 log2 enrichment (bound/unbound, relative to Widom 601) | 3.37 log2 enrichment (bound/unbound, relative to Widom 601)
15 | 72 (nucleosome, reconstituted with mouse histones H2A, H2B, H3.3 and H4) DNA 1: ATCCTGGAGAATCCCGGTGCCGAGGCCGCTCAATTGGTCGTAGACAGCTCTAGCACCGCTTAAACGCACGTACGTCAAGGCCACCGCGTTTTAACCGCCAAGGGGATTACTCCCTAGTCTCCAGGCACGTGTCAGATATATACATCCTGTGAT DNA 2: ATCACAGGATGTATATATCTGACACGTGCCTGGAGACTAGGGAGTAATCCCCTTGGCGGTTAAAACGCGGTGGCCTTGACGTACGTGCGTTTAAGCGGTGCTAGAGCTGTCTACGACCAATTGAGCGGCCTCGGCACCGGGATTCTCCAGGAT | 1 log2 enrichment (bound/unbound, relative to Widom 601) | 1.27 log2 enrichment (bound/unbound, relative to Widom 601)
